Calls of active or inactive are those of the source. No rule for the calls is given here.
Test system: HIV-1 nucleocapsid protein NCp7 (binding to TG oligonucleotide)
Test: HIV Nucleocapsid (AID 346);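 also: potency is for inhibitors that block NC binding and lower polarization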
Settings: HIV-1 NC / fluorescein-TGTGTGTG probe, fluorescence polarization
Procedure: NCGC Assay Overview: HIV-1 nucleocapsid protein (HIV-1 NC) is a small (6.5 kDa) basic zinc-finger protein which participates in packaging of viral genomic RNA. The spacing and metal-chelating residues (3 Cys, 1 His) of the Cys-X2-Cys-X4-His-X4-Cys Zn fingers are conserved among all known retroviruses (J. Med. Chem. 1998, 41, 1371-1381). HIV-1 NC was assayed for its binding to the consensus sequence single-stranded 5'-TGTGTGTG. […] High salt was included to increase the stringency of binding and inhibitor screen. Reducing agents and zinc were present to stabilize the nucleocapsid zinc-finger protein.
NCGC Assay Protocol Summary: Buffer. Hepes pH 7.5, 250mM NaCl, 1uM ZnCl2. 0.004% polyethylene glycol 20000. TCEP (100 uM) and 2-Mercaptoethanol (5 mM), added fresh the day of the experiment. Reagents/Controls. 10 nM TG4xF only in columns 3 and 4 as negative control. 10 nM TG4xF/100 nM HIV-1 NC in columns 1, 2, 5-48. Titration of control compound NSC-13778 (from 20 mM, then 1:2) pin-transferred to column 2. Assay Steps. Two uL of reagents were dispensed to 1536-well Kalypsys black plates. The plates were centrifuged for 1 min at 1000 rpm. Compounds and controls (20 nL) were transferred via Kalypsys PinTool. The plates were incubated for 1 hr at room temperature, and then read on ViewLux (Perkin-Elmer). High-throughput CCD imager using fluorescein polarization filter set and 45 seconds exposure time.
Potency is read from the fitted curve at half-maximal effect.

| Structure (SMILES) | Potency |
| --- | --- |
| Cc1nc2cncnc2n(C2CC2)c1=O | > 20 µM (inactive) |
| O=C(c1csnn1)N1CCC[C@@]2(CCN(Cc3nccs3)C2)C1 | > 20 µM (inactive) |
| COC(=O)N1CCC2(CC1)CN(c1ccccn1)C2 | > 20 µM (inactive) |
| O=c1c(-c2cc(F)cc(F)c2)nc2cncnc2n1-c1ccccc1 | > 20 µM (inactive) |
| Cn1cccc1C(=O)N1CCC2(CC1)CN(c1ccccn1)C2 | > 20 µM (inactive) |
| Cc1nc2cnc(N3CCNCC3)nc2n(C2CC2)c1=O | > 20 µM (inactive) |
| O=c1cnc2cnc(N3CCNCC3)nc2n1CCc1ccccc1 | > 20 µM (inactive) |
| Cc1nc2cnc(Oc3ccccc3)nc2n(CCc2ccccc2)c1=O | > 20 µM (inactive) |
| O=C(c1csnn1)N1CCC2(CCCN(c3ccccn3)C2)CC1 | > 20 µM (inactive) |
| N#CCCn1c(=O)c(-c2ccc(Cl)cc2)nc2cnc(N3CCNCC3)nc21 | > 20 µM (inactive) |
| CN1CCN(c2ncc3nc(CCc4ccccc4)c(=O)n(CCC#N)c3n2)CC1 | > 20 µM (inactive) |
| COC(=O)N1CCC2(CCCN(c3ccncc3)C2)CC1 | > 20 µM (inactive) |
| O=C(Nc1cccc(F)c1)N1CCC2(CC1)CCN(C(=O)c1cc(C(F)(F)F)cc(C(F)(F)F)c1)CC2 | > 20 µM (inactive) |
| O=C(c1csnn1)N1CCC2(CCN(Cc3cc(C(F)(F)F)cc(C(F)(F)F)c3)CC2)CC1 | > 20 µM (inactive) |
| c1ccc(CNc2cc(-c3cccnc3)ncn2)cc1 | > 20 µM (inactive) |
| CCNc1ncc2nc(-c3ccccc3)c(=O)n(CCC#N)c2n1 | > 20 µM (inactive) |
| O=C(Nc1ccccc1)N1CCC2(CC1)CCN(C(=O)c1ccncc1)CC2 | > 20 µM (inactive) |
| COc1ccc2[nH]cc(CCNc3cc(-c4ccccc4OC)ncn3)c2c1 | > 20 µM (inactive) |
| CC(=O)N1CCC2(CCN(Cc3ccncc3)CC2)CC1 | > 20 µM (inactive) |
| O=C(c1cnccn1)N1CCC[C@@]2(CCN(C(c3ccccc3)c3ccccc3)C2)C1 | > 20 µM (inactive) |

| Structure (SMILES) | Potency |
| --- | --- |
| O=C(c1ccncc1)N1CCC[C@@]2(CCN(c3cccc(-c4ccccc4)c3)C2)C1 | > 20 µM (inactive) |
| Cc1noc(C)c1-c1nc(Nc2ccc(F)cc2)c2ccccc2n1 | > 20 µM (inactive) |
| Cn1cccc1C(=O)N1CCC2(CC1)CN(C(=O)Nc1ccccc1)C2 | > 20 µM (inactive) |
| O=C(Nc1ccccc1)N1CC2(CCN(C(=O)c3cc(C(F)(F)F)cc(C(F)(F)F)c3)CC2)C1 | > 20 µM (inactive) |
| N#Cc1ccc(CN2CCCC3(CCN(C(=O)c4ccncc4)CC3)C2)cc1 | > 20 µM (inactive) |
| c1ccc2c(NC3CCNCC3)nc(-c3ccoc3)nc2c1 | > 20 µM (inactive) |
| CS(=O)(=O)N1CCC2(CC1)CN(c1ncccn1)C2 | > 20 µM (inactive) |
| CN(C)Cc1ccccc1-c1cc(N(C)C)ncn1 | > 20 µM (inactive) |
| FC(F)(F)c1ccccc1-c1cncnc1NCc1cccs1 | > 20 µM (inactive) |
| N#CCCn1c(=O)c(-c2cccs2)nc2cnc(Oc3cccc(Cl)c3)nc21 | > 4 µM (inactive) |
| CN(C)C(=O)c1ccc(-c2cncnc2NCCN2CCOCC2)cc1 | > 20 µM (inactive) |
| COC(=O)N1CCC2(CC1)CCN(c1ccncc1)CC2 | > 20 µM (inactive) |
| COc1cccc(Nc2ncc3ncc(=O)n(Cc4cccs4)c3n2)c1 | > 20 µM (inactive) |
| COc1ccccc1CCn1c(=O)cnc2cncnc21 | > 20 µM (inactive) |
| Cc1noc(C)c1-c1nc(Nc2ccncc2)c2ccccc2n1 | > 20 µM (inactive) |
| Clc1ccccc1-c1cc(NCc2ccccc2)ncn1 | > 20 µM (inactive) |
| CN(C)c1ncc2nc(-c3cccc(C#N)c3)c(=O)n(C[C@H]3CCCO3)c2n1 | > 20 µM (inactive) |
| Cn1c(=O)c(-c2ccc(F)cc2)nc2cnc(N3CCOCC3)nc21 | > 20 µM (inactive) |
| COc1ccc(Oc2ncc3nc(-c4cccs4)c(=O)n(Cc4cccc(OC)c4)c3n2)cc1 | > 20 µM (inactive) |
| COc1cccc(Nc2ncc3ncc(=O)n(Cc4ccc(F)cc4)c3n2)c1 | > 20 µM (inactive) |

Source: PubChem BioAssay (NCATS)
